The campaign covered roughly 220,000 compounds. About 880 (0.4%) were called active. This excerpt belongs to a sample that is enriched for actives. Unmarked numbers belong to inactive results.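 The calls were made as follows: active = cell killing above 50% in the first pass at 4 µM, then a duplicate retest at 5 µM averaging 50% or more; inactive = the rest.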

The text below walks through data of PubChem BioAssay AID1443 (Sanford-Burnham Center for Chemical Genomics, 2008).

This experiment can be described thus: compounds killing PPC-1 cancer cells with TRAIL present, primary screen, TRAIL potentiator project, ATPLite luminescence, uHTS (AID 1443).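 Also: plate controls were cells with TRAIL plus DMSO for no effect and medium-only wells lacking cells for full effect.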 To be noted: PPC-1 cells + TRAIL, ATPLite viability luminescence, stronger effect = higher value; at 4 µM unless noted.
As to `Cc1ccccc1NC(=S)N(CCCN1CCOCC1)Cc1cccs1`, the cell killing (% activity) is 8.5%. As to `O=C(N/N=C/c1cc([N+](=O)[O-])ccc1O)/C(=C\c1cccs1)NC(=O)c1ccccc1`, the cell killing (% activity) is 8.1%.

For the compound `O=C(/C=C/c1ccccc1)Oc1coc(CSc2ncccn2)cc1=O`, the cell killing (% activity) is 5.1%. On to `COc1ccc(CCNCC(O)Cn2ccc3ccccc32)cc1OC` (stereo not given), for which the cell killing (% activity) was -2.7%. Next, `COc1ccc(Cl)cc1NC(=O)Cn1nc(-c2ccc(C)cc2)n(C)c1=S`: 14.2%. As to `OCCCNc1nccc(-c2cc(Nc3cccc(Cl)c3)ncn2)n1`, the cell killing (% activity) was 80.9% (active). Next, `CCOc1cccc(/C=C/c2ccc3ccccc3n2)c1OC(C)=O`: 49.3%. Next, `N#CCc1ccc(OC(=O)c2cccnc2)cc1`: 0.5%; `CCN(CC(=O)Nc1ccc(S(=O)(=O)N2CCCC2)cc1)CC(=O)Nc1cccc(OC)c1`: 6.9%; `CCCCSc1nnc2c(n1)OC=Nc1ccccc1-2`: 11.9%. The same measure for `c1ccc(-c2nc(NCc3ccco3)c3ccccc3n2)cc1`: 6.1%. Regarding `Cc1nc2cc(NC(=O)Nc3cccc(F)c3)ccc2n1C`, the cell killing (% activity) was 54.1% [at 5 µM] (active). Next, `C=C(C)CNC(=S)Nc1ccc(S(=O)(=O)Nc2cnc3ccccc3n2)cc1`: 12.5%; `C=CCN(C(=O)Nc1ccc2c(c1)nc(C)n2C)c1ccccc1`: 14.1%; `CN1c2ccccc2-c2nc3ccccc3n2C1c1ccco1` (stereo not given): 12%. On to `Cc1ccnc(NC(=O)c2ccoc2C)c1`, for which the cell killing (% activity) was 0%. Next, `CCNC(=O)COC(=O)/C=C/c1c(C)nn(Cc2cccc(OC)c2)c1Cl`: -7.2%. The same measure for `Cc1n[nH]c(=O)nc1N/N=C/c1cccs1`: 12.1%; for `Cc1cc(C)c(C)c(S(=O)(=O)N[C@@H](C)C(=O)OC(C)C(=O)NC(N)=O)c1C` (stereo not given in full): 18.2%; for `CC(=O)c1sc(NC(=O)c2cccc3ccccc23)nc1C`: 32%. For `CC(c1ccccn1)N(CCN(C)C)C(=S)Nc1ccccc1F` (stereo not given), the cell killing (% activity) is 20.3%. Next, `CCOC(=O)c1c(/N=C/C2C(=O)CC(C)(C)CC2=O)sc(C)c1C`: 14.1%. The same measure for `CS(=O)(=O)Nc1cccc(-c2cn3ccccc3n2)c1`: 4.6%; for `COc1ccc(CCNC2=CC(=O)CC(C)(C)C2)cc1`: 14.5%; for `CC(=O)c1ccc(NC(=O)C2CC(=O)Nc3nc4ccccc4n32)cc1` (stereo not given): 27.4%. Turning to `CCC(C)Cn1c(O)cc2nn(-c3nc4ccccc4s3)c(=O)c-2c1C` (stereo not given), the cell killing (% activity) is 56% [at 5 µM] (active).

As for `C=CCn1c(C)cc(C2=NNC(=NCC)SC2)c1C`, the cell killing (% activity) was 88.8% [at 5 µM] (active).

Regarding `O=C(NN1C(=O)C2C(C1=O)C1C=CC2C12CC2)c1ccccc1Cl` (stereo not given), the cell killing (% activity) is 15.1%. Next, `Cc1ccc(C(=O)NNc2ncnc3ccccc23)cc1`: 35.9%; `CC(=O)c1sc(NC(=O)c2ccc(C)cc2)nc1C`: 56.3% [at 5 µM] (active); `CN(C)/C=C(/C(=O)c1ccc(Cl)c(Cl)c1)c1nnnn1-c1ccccc1`: 10.3%. The same measure for `COc1ccc(/C=N/Nc2nc3ccccc3o2)cc1OC`: 33%; for `COc1ccccc1N1CCN(C(=O)c2ccc(Cl)c(S(=O)(=O)N3CCCC3)c2)CC1`: 0.9%. Next, `N#C/C(=C\C1=C(N2CCOCC2)C(=C\c2ccccc2)/CC1)C(=O)Nc1ccccc1F`: 3.4%; `COc1ccc(Cn2c(O)c(/C=C3/C=CC=N3)c(=O)[nH]c2=O)cc1`: 5.9%; `COCCNc1nc(-c2ccccc2)nc2c1oc1ccccc12`: 8.8%.

With `O=C(Cc1cccs1)N/N=C/c1ccc(OCc2ccccc2)cc1`, the cell killing (% activity) is 20%. The same measure for `COc1cccc(/C=N\NC(=O)C2=NNC(=O)C2C)c1O` (stereo not given): 24.7%; for `O=C(N/N=C/C=C/c1ccco1)c1cccs1`: 24.4%. Next, `O=C(O)/C(=C/c1cccnc1)NC(=O)c1ccccc1`: 9%; `COc1ccc(-c2cn3ccc(C)cc3n2)cc1`: 89% [at 5 µM] (active).

`COCCNC(=O)/C(C#N)=C/c1cccc(OCc2ccccc2)c1`: the cell killing (% activity) was 6.3%. Regarding `O=C(CCl)Nc1cccc(CP(=O)(c2ccccc2)c2ccccc2)c1`, the cell killing (% activity) is -1.1%. Next, `COc1ccccc1CNC(=O)c1ccc(SC)cc1OC`: 16.9%; `Clc1ccc(-c2cc(-c3ccccn3)on2)c(Cl)c1`: 88% [at 5 µM] (active); `Brc1ccc2nc(N3CCCC3)sc2c1`: -2.5%. Next, `O=C(CCS(=O)(=O)c1ccccc1Cl)Nc1ccc(S(=O)(=O)Nc2ncccn2)cc1`: 1.8%.

As for `Cc1noc(C)c1S(=O)(=O)N(C)Cc1ccccc1`, the cell killing (% activity) was 17.3%. On to `CC(C)C(C)(C#N)NC(=O)CSc1nc2scc(-c3ccccc3)c2c(=O)[nH]1` (stereo not given), for which the cell killing (% activity) was 22.3%. The same measure for `O=C(Nc1nnc(SCc2ccccc2Cl)s1)c1cccc([N+](=O)[O-])c1`: 2.1%; for `COc1cc2c(cc1OC)C(=O)NCC(C)(C)O2`: 20.2%. Next, `O=C(COC(=O)c1ccc(S(=O)(=O)Nc2ccccc2)cc1)NCC1CCCO1` (stereo not given): 14.7%; `COc1ccc2cc(-c3[nH]ncc3CNCCn3nc(C)cc3C)ccc2c1`: 0.6%. The same measure for `Cc1nc(-c2ccc(Cl)cc2)sc1C(=O)NN`: 59.4% [at 5 µM] (active).

As to `COc1ccc(-c2nc(-c3ccccc3)no2)c(OC)c1`, the cell killing (% activity) was 68% [at 5 µM] (active). Turning to `CCN(CC)C(=O)CS(=O)CC(=O)Nc1cc(OCCOC)c(Cl)cc1Cl` (stereo not given), the cell killing (% activity) is 3.5%. `c1ccc(-c2cn3cccnc3n2)cc1`: the cell killing (% activity) is 13.7%. Next, `O=c1oc(-c2ccccc2NS(=O)(=O)c2ccc(Cl)cc2)nc2ccccc12`: -12.7%; `CN1C(=O)/C(=C/C=C2\SCCN2C)OC1=S`: 7.1%; `Cc1ccc(C(=O)NNC2=Nc3cc([N+](=O)[O-])ccc3OC2)cc1`: -2.5%.
